Reference: the supplement of paper PMC10849652
Targets with a hit are over-represented here; the source holds about 7,900 in all. About 0.6% of all pairs of compound and target were hits.

Legend:
Test in all cases: log2 fold change, soluble protein after heating vs DMSO (PISA); higher = thermal stabilisation; K562 cells, 10 uM, 30 min; active = over 0.2 and 3.5 SD of the protein, either way, in both replicates (recomputed)
erlotinib = compound: C#Cc1cccc(Nc2ncnc3cc(OCCOC)c(OCCOC)cc23)c1 [erlotinib]
Method in brief: (§1)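 Soluble protein was quantified by TMTpro 16plex LC-MS/MS after channel sums were equalised. It was obtained as the supernatant after 21,000xg for 90 min from pooled aliquots of K562 cells (2×10^6 cells/mL, 10 μM compound, 30 min) heated for 3 min across 48°C-58°C and extracted in PBS with 0.5% NP-40 at 4°C. Thermal stability values are relative to control samples and come from duplicates. They are given as log2 fold changes.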

[1] = compound: C/C(=N\NC(=O)C1=CC(=CC=C1)S(=O)(=O)N2CCOCC2)/C3=C(C=CC(=C3)Cl)O
Method in brief: as §1

[2] = compound: C1=CC(=C(C=C1Cl)C2=NC3=NC=CN=C3C(=N2)NC4=CC=NC=C4)F
Method in brief: as §1

[3] = compound: C1=CC(=CC=C1C2=NC3=C(N2)C=C(C=C3)C(=O)N)OC4=CC=C(C=C4)Cl
Method in brief: as §1

[4] = compound: C1=CC2=C(C=CC(=C2)/C=C\3/C(=O)NC(=NCC4=CC=CS4)S3)N=C1
Method in brief: as §1

[5] = compound: C1=CC2=NC=CN=C2C=C1/C=C/3\C(=O)NC(=O)S3
Method in brief: as §1

[6] = compound: C1=CC=C(C=C1)C2=NC(=C(N2)C3=CC=NC=C3)C4=CC(=C(C=C4)Cl)O
Method in brief: as §1

[7] = compound: C1=CC=C2C(=C1)C3=NNC4=CC=CC(=C43)C2=O
Method in brief: as §1

[8] = compound: C1CCN(C1)C(=O)NC2=CC=CC(=C2)NC3=NC=C(C(=N3)NCCC4=CN=CN4)Br
Method in brief: as §1

[9] = compound: C1CN(CCC1(CC2=CC=C(C=C2)Cl)N)C3=NC=NC4=C3C=CN4
Method in brief: as §1

IRAK-1-4 Inhibitor I = compound: C1COCCN1CCN2C3=CC=CC=C3N=C2NC(=O)C4=CC(=CC=C4)[N+](=O)[O-] [IRAK-1-4 Inhibitor I]
Method in brief: as §1

ibrutinib = compound: C=CC(=O)N1CCC[C@@H](n2nc(-c3ccc(Oc4ccccc4)cc3)c3c(N)ncnc32)C1 [ibrutinib]
Method in brief: as §1

[10] = compound: CC(=O)c1cnc2ccc(-c3cc(Cl)c(O)c(Cl)c3)nc2c1N[C@H]1CC[C@H](CN(C)C)CC1
Method in brief: as §1

ralimetinib = compound: CC(C)(C)Cn1c(N)nc2ccc(-c3[nH]c(C(C)(C)C)nc3-c3ccc(F)cc3)nc21 [ralimetinib]
Method in brief: as §1

[11] = compound: CC(C)(O)CC(=O)NCCn1ccc2ncnc(Nc3ccc(Oc4cccc(C(F)(F)F)c4)c(Cl)c3)c21
Method in brief: as §1

[12] = compound: CC(C)C1=C2N=C(C=C(N2N=C1)NCC3=CC=CC=C3)NCCCCCCN
Method in brief: as §1

[13] = compound: CC(C)C[C@@H](C=O)NC(=O)[C@H](CC(C)C)NC(=O)[C@H](CC(C)C)NC(=O)OCc1ccccc1
Method in brief: as §1

pinometostat = compound: CC(C)N(C[C@H]1O[C@@H](n2cnc3c(N)ncnc32)[C@H](O)[C@@H]1O)[C@H]1C[C@@H](CCc2nc3cc(C(C)(C)C)ccc3[nH]2)C1 [pinometostat]
Method in brief: as §1

[14] = compound: CC1=C(C(CC(=O)N1)C2=CC=C(C=C2)C(F)(F)F)C(=O)NC3=C(C=C4C(=C3)C=NN4)F
Method in brief: as §1

[15] = compound: CC1=C(C2=C(C=C1)C(=O)C3=CC=CC=C3N2CCCN)C
Method in brief: as §1

Measured: log2 fold change

RAB8B (UniProt Q92930)
Sequence of UniProt Q92930 (Q92930 whole entry, looked up): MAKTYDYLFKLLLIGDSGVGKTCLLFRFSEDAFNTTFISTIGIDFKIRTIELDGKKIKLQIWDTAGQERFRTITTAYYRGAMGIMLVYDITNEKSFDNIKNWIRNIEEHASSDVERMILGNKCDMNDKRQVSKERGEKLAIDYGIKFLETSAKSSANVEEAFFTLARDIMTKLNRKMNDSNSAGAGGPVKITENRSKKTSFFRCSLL
active: [2] 0.332
inactive: erlotinib 0.258 | [1] 0.085 | [3] 0.028 | [4] -0.02 | [5] 0.145 | [6] 0.029 | [7] 0.012 | [8] 0.027 | [9] -0.043 | IRAK-1-4 Inhibitor I 0.028 | ibrutinib -0.009 | [10] 0 | ralimetinib -0.001 | [11] -0.047 | [12] -0.002 | [13] 0.046 | pinometostat -0.091 | [14] 0.019 | [15] 0.004

RRAGB (UniProt Q5VZM2)
Sequence of UniProt Q5VZM2 (Q5VZM2 whole entry, looked up): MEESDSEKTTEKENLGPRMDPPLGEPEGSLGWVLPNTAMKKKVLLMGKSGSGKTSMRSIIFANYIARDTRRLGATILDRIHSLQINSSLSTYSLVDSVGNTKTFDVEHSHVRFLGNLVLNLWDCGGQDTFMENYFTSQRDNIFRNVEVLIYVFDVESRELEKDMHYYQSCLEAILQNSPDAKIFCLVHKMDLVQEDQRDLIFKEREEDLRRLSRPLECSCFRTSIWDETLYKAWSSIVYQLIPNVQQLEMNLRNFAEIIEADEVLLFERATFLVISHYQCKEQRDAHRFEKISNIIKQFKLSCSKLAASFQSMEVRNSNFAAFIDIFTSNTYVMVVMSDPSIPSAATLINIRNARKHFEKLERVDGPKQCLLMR
inactive: erlotinib -0.028 | [1] 0.047 | [2] 0.004 | [3] 0.023 | [4] -0.13 | [5] 0 | [6] 0.021 | [7] 0.082 | [8] -0.048 | [9] 0.037 | IRAK-1-4 Inhibitor I 0.034 | ibrutinib 0.029 | [10] 0.08 | ralimetinib 0.002 | [11] -0.012 | [12] -0.162 | [13] 0.011 | pinometostat 0.039 | [14] -0.016 | [15] 0.026

RHOXF2 (UniProt Q9BQY4)
Sequence of UniProt Q9BQY4 (Q9BQY4 whole entry, looked up): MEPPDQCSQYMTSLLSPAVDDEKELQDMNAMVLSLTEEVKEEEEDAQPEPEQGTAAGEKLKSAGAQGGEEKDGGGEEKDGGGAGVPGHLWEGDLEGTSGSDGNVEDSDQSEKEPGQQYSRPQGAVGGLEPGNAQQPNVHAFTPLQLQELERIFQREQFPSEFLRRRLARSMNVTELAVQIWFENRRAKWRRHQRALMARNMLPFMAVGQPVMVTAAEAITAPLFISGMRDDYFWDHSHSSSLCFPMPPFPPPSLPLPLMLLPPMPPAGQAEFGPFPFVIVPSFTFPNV
inactive: erlotinib -0.067 | [1] -0.137 | [2] -0.002 | [3] 0.003 | [4] -0.06 | [5] 0.054 | [6] 0.06 | [7] -0.026 | [8] 0.036 | [9] 0.011 | IRAK-1-4 Inhibitor I 0.012 | ibrutinib 0.003 | [10] 0.002 | ralimetinib 0.051 | [11] -0.031 | [12] -0.03 | [13] 0.027 | pinometostat -0.037 | [14] 0.027 | [15] -0.007

SCAF11 (UniProt Q99590)
Sequence of UniProt Q99590 (Q99590 whole entry, looked up): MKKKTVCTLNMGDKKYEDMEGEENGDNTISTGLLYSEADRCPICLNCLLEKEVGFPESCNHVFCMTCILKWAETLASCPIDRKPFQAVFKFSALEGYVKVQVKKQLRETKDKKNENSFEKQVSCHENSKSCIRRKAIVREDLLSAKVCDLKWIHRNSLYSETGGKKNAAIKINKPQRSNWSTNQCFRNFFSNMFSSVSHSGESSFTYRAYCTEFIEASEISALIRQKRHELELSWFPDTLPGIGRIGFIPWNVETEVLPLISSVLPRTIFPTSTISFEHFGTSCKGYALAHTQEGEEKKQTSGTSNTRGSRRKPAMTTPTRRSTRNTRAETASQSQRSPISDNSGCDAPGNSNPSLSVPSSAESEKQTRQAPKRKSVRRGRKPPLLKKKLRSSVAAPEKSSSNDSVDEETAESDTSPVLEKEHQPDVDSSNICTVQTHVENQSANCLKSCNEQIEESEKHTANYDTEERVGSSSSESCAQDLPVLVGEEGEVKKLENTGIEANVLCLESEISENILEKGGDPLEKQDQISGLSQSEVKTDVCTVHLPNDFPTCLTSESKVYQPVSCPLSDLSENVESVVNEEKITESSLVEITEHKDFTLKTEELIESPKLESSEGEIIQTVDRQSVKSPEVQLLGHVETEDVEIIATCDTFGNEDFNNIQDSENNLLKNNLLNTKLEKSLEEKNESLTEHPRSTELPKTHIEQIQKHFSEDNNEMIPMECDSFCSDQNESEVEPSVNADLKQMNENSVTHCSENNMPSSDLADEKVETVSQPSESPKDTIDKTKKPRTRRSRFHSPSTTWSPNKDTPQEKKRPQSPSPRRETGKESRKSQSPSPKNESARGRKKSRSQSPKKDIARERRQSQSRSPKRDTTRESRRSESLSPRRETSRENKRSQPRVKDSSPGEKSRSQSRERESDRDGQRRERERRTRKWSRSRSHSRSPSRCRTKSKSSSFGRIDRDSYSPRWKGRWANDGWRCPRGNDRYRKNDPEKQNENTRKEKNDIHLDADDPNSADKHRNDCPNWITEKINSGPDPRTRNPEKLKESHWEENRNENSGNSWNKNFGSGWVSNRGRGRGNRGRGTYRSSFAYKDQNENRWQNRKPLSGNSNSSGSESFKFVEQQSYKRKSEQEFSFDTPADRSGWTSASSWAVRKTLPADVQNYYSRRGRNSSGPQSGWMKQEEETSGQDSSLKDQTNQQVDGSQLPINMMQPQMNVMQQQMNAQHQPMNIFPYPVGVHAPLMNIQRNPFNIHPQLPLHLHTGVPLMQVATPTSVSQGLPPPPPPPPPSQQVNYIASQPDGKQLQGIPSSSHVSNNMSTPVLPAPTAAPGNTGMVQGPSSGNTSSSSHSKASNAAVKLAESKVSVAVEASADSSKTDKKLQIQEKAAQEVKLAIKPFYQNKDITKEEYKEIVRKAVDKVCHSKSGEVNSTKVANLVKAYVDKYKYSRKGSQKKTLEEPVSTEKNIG
inactive: erlotinib -0.074 | [1] -0.09 | [2] -0.16 | [3] 0.03 | [4] -0.134 | [5] -0.076 | [6] -0.014 | [7] -0.068 | [8] 0.125 | [9] -0.035 | IRAK-1-4 Inhibitor I 0.076 | ibrutinib 0.099 | ralimetinib 0.166 | [11] -0.084 | [12] 0.134 | [13] 0.213 | pinometostat 0.157 | [14] -0.036 | [15] 0.112
active: [10] 0.714

SHCBP1 (UniProt Q8NEM2)
Sequence of UniProt Q8NEM2 (Q8NEM2 whole entry, looked up): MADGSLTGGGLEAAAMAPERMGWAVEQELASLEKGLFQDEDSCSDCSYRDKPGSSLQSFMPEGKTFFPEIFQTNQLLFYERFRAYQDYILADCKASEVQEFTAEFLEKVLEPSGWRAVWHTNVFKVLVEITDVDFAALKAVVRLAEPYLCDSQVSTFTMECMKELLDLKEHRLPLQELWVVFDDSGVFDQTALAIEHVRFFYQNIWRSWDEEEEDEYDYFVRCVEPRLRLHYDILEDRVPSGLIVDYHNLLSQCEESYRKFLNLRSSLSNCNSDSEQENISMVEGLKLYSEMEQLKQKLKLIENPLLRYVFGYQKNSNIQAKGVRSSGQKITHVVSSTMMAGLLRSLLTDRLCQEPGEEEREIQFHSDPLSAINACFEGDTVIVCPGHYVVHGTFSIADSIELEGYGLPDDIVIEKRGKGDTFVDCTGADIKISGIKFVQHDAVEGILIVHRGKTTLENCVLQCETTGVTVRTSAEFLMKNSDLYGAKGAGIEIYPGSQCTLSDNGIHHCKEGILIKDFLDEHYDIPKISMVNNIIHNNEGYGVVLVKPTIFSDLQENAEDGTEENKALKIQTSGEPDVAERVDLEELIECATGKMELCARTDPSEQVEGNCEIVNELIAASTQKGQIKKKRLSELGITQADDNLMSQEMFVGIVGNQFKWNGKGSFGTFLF
inactive: erlotinib -0.013 | [1] -0.029 | [2] -0.027 | [3] 0.018 | [4] 0.137 | [5] 0.028 | [6] -0.104 | [7] 0.054 | [8] 0.127 | [9] -0.128 | IRAK-1-4 Inhibitor I -0.11 | ibrutinib -0.072 | [10] -0.013 | ralimetinib 0.025 | [11] -0.121 | [13] 0.012 | pinometostat 0.066 | [14] 0.074 | [15] 0.02
active: [12] -0.516

SETD3 (UniProt Q86TU7)
inactive: erlotinib 0.01 | [1] -0.007 | [2] 0.04 | [3] 0.009 | [4] 0.06 | [5] 0.002 | [6] 0.031 | [7] 0.004 | [8] -0.015 | [9] 0.044 | IRAK-1-4 Inhibitor I -0.007 | ibrutinib 0.011 | [10] -0.018 | ralimetinib -0.041 | [11] -0.013 | [12] 0.027 | [13] -0.022 | pinometostat 0.002 | [14] -0.03 | [15] 0.05

RAB9A (UniProt P51151)
Sequence of UniProt P51151 (P51151 whole entry, looked up): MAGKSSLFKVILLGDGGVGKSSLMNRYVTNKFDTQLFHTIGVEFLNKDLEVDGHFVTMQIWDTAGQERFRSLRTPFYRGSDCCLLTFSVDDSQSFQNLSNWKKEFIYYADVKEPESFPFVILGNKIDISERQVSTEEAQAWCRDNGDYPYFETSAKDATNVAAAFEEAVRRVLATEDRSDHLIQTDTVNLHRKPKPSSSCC
inactive: erlotinib 0.037 | [1] 0.05 | [2] 0.017 | [3] 0.016 | [4] 0.046 | [5] -0.022 | [6] -0.005 | [7] -0.01 | [8] 0.017 | [9] 0.056 | IRAK-1-4 Inhibitor I 0.018 | ibrutinib 0.018 | [10] -0.001 | ralimetinib -0.001 | [11] -0.014 | [12] -0.126 | [13] -0.008 | pinometostat -0.027 | [14] -0.021 | [15] 0.06

RABGAP1L isoform 3 (UniProt Q5R372)
inactive: erlotinib 0.087 | [1] 0.052 | [2] 0.161 | [3] -0.021 | [4] 0.029 | [5] 0.033 | [6] -0.001 | [7] 0.035 | [8] 0.004 | [9] 0.007 | IRAK-1-4 Inhibitor I 0.057 | ibrutinib 0.02 | [10] 0.011 | ralimetinib -0.012 | [11] -0.206 | [12] -0.068 | [13] -0.034 | pinometostat -0.006 | [14] -0.137 | [15] 0.055

RBIS (UniProt Q8N0T1)
Sequence of UniProt Q8N0T1 (Q8N0T1 whole entry, looked up): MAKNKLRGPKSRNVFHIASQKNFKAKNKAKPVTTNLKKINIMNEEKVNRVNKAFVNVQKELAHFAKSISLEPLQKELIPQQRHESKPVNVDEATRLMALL
active: [13] 0.281 | [15] -0.478
inactive: erlotinib -0.051 | [1] 0.015 | [2] -0.038 | [3] 0.044 | [4] 0.007 | [5] 0.031 | [6] -0.121 | [7] -0.083 | [8] 0.037 | [9] -0.093 | IRAK-1-4 Inhibitor I -0.038 | ibrutinib 0.019 | [10] -0.109 | ralimetinib -0.021 | [11] 0.083 | [12] -0.001 | pinometostat 0.044 | [14] 0.066

RARS2 (UniProt Q5T160)
Sequence of UniProt Q5T160 (Q5T160 whole entry, looked up): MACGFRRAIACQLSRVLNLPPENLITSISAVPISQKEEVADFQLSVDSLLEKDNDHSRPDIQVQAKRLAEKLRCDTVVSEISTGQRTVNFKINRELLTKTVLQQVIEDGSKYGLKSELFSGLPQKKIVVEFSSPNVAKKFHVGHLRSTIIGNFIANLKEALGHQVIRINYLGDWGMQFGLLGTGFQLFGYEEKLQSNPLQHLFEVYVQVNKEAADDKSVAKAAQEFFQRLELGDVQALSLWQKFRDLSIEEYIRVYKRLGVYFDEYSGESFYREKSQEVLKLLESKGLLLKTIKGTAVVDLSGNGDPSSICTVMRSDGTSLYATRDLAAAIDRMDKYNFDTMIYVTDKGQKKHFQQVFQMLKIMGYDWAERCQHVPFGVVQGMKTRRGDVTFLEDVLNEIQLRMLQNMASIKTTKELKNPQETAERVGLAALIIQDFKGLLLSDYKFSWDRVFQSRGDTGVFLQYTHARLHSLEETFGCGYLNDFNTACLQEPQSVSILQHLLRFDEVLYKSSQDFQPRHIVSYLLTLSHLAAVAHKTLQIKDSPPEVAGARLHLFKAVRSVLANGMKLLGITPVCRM
inactive: erlotinib 0.009 | [1] 0.057 | [2] 0.063 | [3] 0.029 | [4] 0.015 | [5] 0.014 | [6] 0.056 | [7] 0 | [8] 0.022 | [9] 0.038 | IRAK-1-4 Inhibitor I 0.053 | ibrutinib 0.003 | [10] -0.012 | ralimetinib -0.039 | [11] -0.081 | [12] -0.214 | [13] -0.061 | pinometostat -0.032 | [14] -0.011 | [15] -0.007

RBM39 (UniProt Q14498)
inactive: erlotinib 0.087 | [1] 0.074 | [2] 0.013 | [3] -0.028 | [4] -0.021 | [5] -0.052 | [6] -0.022 | [7] -0.168 | [8] -0.071 | [9] -0.232 | IRAK-1-4 Inhibitor I -0.193 | ibrutinib 0 | ralimetinib 0.044 | [11] -0.028 | [12] -0.267 | [13] 0.043 | pinometostat 0.042 | [14] -0.022 | [15] 0.104
active: [10] -0.497

RIOK3 (UniProt O14730)
active: [15] -0.231
inactive: erlotinib 0.037 | [1] 0.014 | [2] 0.062 | [3] 0.003 | [4] -0.019 | [5] 0.048 | [6] -0.033 | [7] 0.02 | [8] 0.024 | [9] -0.025 | IRAK-1-4 Inhibitor I 0.087 | ibrutinib 0.002 | [10] 0.024 | ralimetinib -0.009 | [11] -0.083 | [12] -0.009 | [13] 0.021 | pinometostat -0.011 | [14] 0.019

RDH10 (UniProt Q8IZV5)
Sequence of UniProt Q8IZV5 (Q8IZV5 whole entry, looked up): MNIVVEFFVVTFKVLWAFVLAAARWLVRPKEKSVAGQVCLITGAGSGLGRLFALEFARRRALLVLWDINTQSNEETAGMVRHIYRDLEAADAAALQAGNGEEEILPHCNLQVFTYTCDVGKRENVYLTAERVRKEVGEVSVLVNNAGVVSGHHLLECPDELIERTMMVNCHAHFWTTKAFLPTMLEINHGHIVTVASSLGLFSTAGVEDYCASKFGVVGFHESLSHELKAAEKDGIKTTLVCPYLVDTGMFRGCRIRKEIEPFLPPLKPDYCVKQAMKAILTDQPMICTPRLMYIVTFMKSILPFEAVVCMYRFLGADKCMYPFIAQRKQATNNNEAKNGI
inactive: erlotinib 0.122 | [1] 0.065 | [2] 0.024 | [3] 0.003 | [4] 0.204 | [5] -0.035 | [6] 0.077 | [7] 0.039 | [8] -0.008 | [9] 0.235 | IRAK-1-4 Inhibitor I 0.076 | ibrutinib 0.159 | [10] -0.07 | ralimetinib 0.008 | [11] 0.075 | [12] 0.069 | [13] -0.043 | pinometostat -0.018 | [14] 0.007 | [15] 0.007

RETSAT (UniProt Q6NUM9)
Sequence of UniProt Q6NUM9 (Q6NUM9 whole entry, looked up): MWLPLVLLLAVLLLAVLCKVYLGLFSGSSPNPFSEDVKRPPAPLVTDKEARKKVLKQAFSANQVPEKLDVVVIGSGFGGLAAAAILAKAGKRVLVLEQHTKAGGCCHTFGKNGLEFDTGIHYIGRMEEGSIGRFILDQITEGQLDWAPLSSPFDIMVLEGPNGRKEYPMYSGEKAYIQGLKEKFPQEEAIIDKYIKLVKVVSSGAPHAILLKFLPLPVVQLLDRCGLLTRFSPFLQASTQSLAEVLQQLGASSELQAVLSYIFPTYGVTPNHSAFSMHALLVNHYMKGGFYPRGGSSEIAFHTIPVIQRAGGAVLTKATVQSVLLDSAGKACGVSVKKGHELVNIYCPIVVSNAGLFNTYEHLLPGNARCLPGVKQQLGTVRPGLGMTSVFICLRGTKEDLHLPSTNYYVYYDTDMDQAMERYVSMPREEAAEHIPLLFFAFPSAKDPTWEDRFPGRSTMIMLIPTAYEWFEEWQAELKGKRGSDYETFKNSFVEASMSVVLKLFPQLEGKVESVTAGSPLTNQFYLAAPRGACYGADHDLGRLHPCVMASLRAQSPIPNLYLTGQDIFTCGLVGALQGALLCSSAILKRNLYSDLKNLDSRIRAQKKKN
active: [3] 0.502
inactive: erlotinib 0.044 | [1] -0.149 | [2] 0.132 | [4] 0.052 | [5] 0.002 | [6] 0.056 | [7] 0.144 | [8] -0.126 | [9] 0.194 | IRAK-1-4 Inhibitor I -0.09 | ibrutinib 0.042 | [10] 0.01 | ralimetinib 0.012 | [11] 0.178 | [12] -0.048 | [13] -0.007 | pinometostat -0.012 | [14] -0.037 | [15] 0.059

RIOK2 (UniProt Q9BVS4)
active: [10] 0.465
inactive: erlotinib -0.081 | [1] -0.064 | [2] -0.149 | [3] 0.097 | [4] -0.043 | [5] -0.055 | [6] -0.01 | [7] 0.055 | [8] 0.035 | [9] -0.209 | IRAK-1-4 Inhibitor I -0.061 | ibrutinib 0.013 | ralimetinib 0.119 | [11] 0 | [12] -0.014 | [13] 0.084 | pinometostat 0.132 | [14] -0.014 | [15] -0.068

RPS27A (UniProt P62979)
active: [15] -0.557
inactive: erlotinib -0.246 | [1] -0.143 | [2] -0.207 | [3] 0.016 | [4] -0.136 | [5] -0.033 | [6] 0.004 | [7] -0.062 | [8] 0.111 | [9] -0.098 | IRAK-1-4 Inhibitor I -0.055 | ibrutinib 0.141 | [10] 0.054 | ralimetinib 0.082 | [11] 0.216 | [12] 0.051 | [13] 0.114 | pinometostat 0.078 | [14] 0.157
